Test [1] in a line: qHTS assay for small molecules that induce genotoxicity in human embryonic kidney cells expressing luciferase-tagged ATAD5 (AID 651632). Also: nearly all actives have a fitted effect of over 15% in size. The procedure, abridged: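 Increased luciferase signal from ATAD5-tagged reporter cells indicates DNA-damage-driven ATAD5 induction. HEK293T cells are treated for 16 hr at 37C before detection with Amplite.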
Test [2] in a line: qHTS assay for small molecule agonists of the p53 signaling pathway - cell viability (AID 651633; calls by dose curve;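 also: p53RE-bla HCT reporter cells with a stable beta-lactamase p53 reporter; series mostly up to about 83 µM; nearly all actives have a fitted effect of over 30% in size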). The procedure, abridged: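 p53RE-bla cells were treated with compound for 16 hours at 37 C. Cytotoxicity was then measured as CellTiter-Glo luminescence after 30 min at room temperature.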
For orientation: qHTS replaces the single test concentration by a dilution series.

Test [3] in a line: qHTS assay for small molecules that induce genotoxicity in human embryonic kidney cells expressing luciferase-tagged ATAD5 - cell viability (AID 651634; calls by dose curve; also: nearly all actives have a fitted effect of over 25% in size). A digest of the protocol: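 Cytotoxicity counterscreen in HEK293T cells bearing an ATAD5-luciferase reporter: live-cell protease activity measured by CellTiter-Fluor fluorescence after 15.5 hr compound exposure.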
The nature of test [4]: qHTS assay for small molecule disruptors of the mitochondrial membrane potential - cell viability (AID 720634; calls by dose curve;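 also: human HepG2 liver cancer cells; series mostly up to about 83 µM; nearly all actives have a fitted effect of over 20% in size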). The procedure, abridged:
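After overnight attachment at 37 C, HepG2 cells received compound or DMSO vehicle for 1 hr. Viability is then taken from ATP-driven luminescence following a 30 min room-temperature CellTiter-Glo step.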

Test [5] can be described thus: qHTS assay for small molecule disruptors of the mitochondrial membrane potential (AID 720635). The procedure, abridged:
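HepG2 cells exposed to compound 1 hr at 37C, then Mito-MPS dye 30 min. Ratio read of aggregate (540/590 nm) versus monomer (490/535 nm) fluorescence.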

The nature of test [6]: qHTS assay to test for compound auto fluorescence at 535 nm (green) in HepG2 cells (AID 720675).
Test [7] is described as follows: qHTS assay to test for compound auto fluorescence at 460 nm (blue) in HEK293 cells (AID 720678). A digest of the protocol: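 Triamterene serves as the blue fluorophore standard. Compound signal at 405/460 nm is read in HEK293 wells (2,000 cells, 10% dialyzed FBS) after overnight treatment at 37C.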
Test [8] in a line: qHTS assay to test for compound auto fluorescence at 535 nm (green) in HEK293 cells (AID 720680).
Test [9] can be described thus: qHTS assay to test for compound auto fluorescence at 460 nm (blue) in HEK293 cell free culture (AID 720681). A digest of the protocol: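 Compounds were added to cell-free DMEM with 10% FBS and fluorescence read directly. The blue channel used 405 nm excitation and 460 nm emission, with triamterene as the reference fluorophore.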
Test [10] can be described thus: qHTS assay to test for compound auto fluorescence at 535 nm (green) in HEK293 cell free culture (AID 720682). A digest of the protocol: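 Green-channel intensity (Ex/Em 485/535 nm) was recorded from compound-treated wells containing only DMEM with 10% FBS. Fluorescein provided the equivalency standard.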
Test [11] is described as follows: qHTS assay to test for compound auto fluorescence at 590 nm (red) in HEK293 cell free culture (AID 720683). The procedure, abridged: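 Cell-free wells of DMEM with 10% FBS received compound, and intrinsic fluorescence was read at excitation/emission 540/590 nm. Values expressed as equivalence to Rose Bengal sodium.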
Test [12] in a line: qHTS assay to test for compound auto fluorescence at 590 nm (red) in HepG2 cell free culture (AID 720684). A digest of the protocol: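 Compound was pinned into wells holding MEM with 10% FBS and no cells, and red fluorescence was read at Ex/Em 540/590 nm. Signal is expressed as auto fluorescence equivalency relative to Rose Bengal sodium.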
A short description of test [13]: qHTS assay to test for compound auto fluorescence at 460 nm (blue) in HepG2 cell free culture (AID 720685). A digest of the protocol:
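Compound (23 nL) or DMSO pinned into cell-free MEM with 10% FBS; blue fluorescence read at 405/460 nm excitation/emission, expressed as auto-fluorescence equivalency to triamterene.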

Test [14] in a line: qHTS assay to test for compound auto fluorescence at 535 nm (green) in HepG2 cell free culture (AID 720686).
A short description of test [15]: qHTS assay to test for compound auto fluorescence at 460 nm (blue) in HepG2 cells (AID 720687). The procedure, abridged: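 HepG2 cells in MEM with 10% FBS, attached overnight at 37 C, were exposed to compound or DMSO for 1 hr at 37 C, 5% CO2. Blue fluorescence was read at 405/460 nm, with triamterene as reference fluorophore.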
For test [16], the target named is Glucocorticoid receptor (Homo sapiens) (UniProt P04150). In words: qHTS assay to identify small molecule agonists of the glucocorticoid receptor (GR) signaling pathway (AID 720691; active = well fitted activation curve with a large enough effect in the signal ratio in the repeat runs, not every such curve was filed as active; the % refers to the signal ratio; also: potency is read from the fitted curve at half-maximal effect). A digest of the protocol: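 Agonist mode in a HeLa line carrying a GRE-controlled beta-lactamase reporter. Compounds act for 18 h at 37 C before a 2 h room-temperature FRET substrate step and fluorescence reading.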

The nature of test [17]: qHTS assay to test for compound auto fluorescence at 590 nm (red) in HepG2 cells (AID 720674). A digest of the protocol:
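Fluorescence at 590 nm emission following 540 nm excitation was recorded from HepG2 wells one hour after compound transfer, with DMSO-only wells as vehicle and Rose Bengal sodium equivalency as the scale.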

The nature of test [18]: qHTS assay to test for compound auto fluorescence at 590 nm (red) in HEK293 cells (AID 720679). A digest of the protocol:
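We plated HEK293 cells in 10% dialyzed FBS medium, let them adhere for 4-5 hr, then added 23 nL compound. Overnight at 37C and 5% CO2 preceded fluorescence measurement at 540/590nm.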

The target of test [19] is Glucocorticoid receptor (Homo sapiens) (UniProt P04150). Description: qHTS assay to identify small molecule antagonists of the glucocorticoid receptor (GR) signaling pathway (AID 720692; active = well fitted inhibition curve with a large enough effect in the signal ratio in the repeat runs, not every such curve was filed as active; the % refers to the signal ratio). The procedure, abridged:
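Cells plated, rested 4 h at 37 C/5% CO2; compounds in DMSO pin-transferred; dexamethasone added to 5 nM final; 18 h at 37 C; B/G FRET substrate added, 2 h room temperature; fluorescence measured.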

A number with no mark means an inactive call. Results filed as inconclusive are left out. Calls of active or inactive are those of the source. Unless noted, calls follow the shape of the dose curve; as a rule, active = well fitted curve in the direction sought with a large enough effect in the repeat runs; inconclusive = weak or mixed curves; inactive = no such curve, though single readings can be large; an effect the other way counts as inactive or inconclusive.

Glucocorticoid receptor (Homo sapiens), sequence (P04150 whole entry, looked up): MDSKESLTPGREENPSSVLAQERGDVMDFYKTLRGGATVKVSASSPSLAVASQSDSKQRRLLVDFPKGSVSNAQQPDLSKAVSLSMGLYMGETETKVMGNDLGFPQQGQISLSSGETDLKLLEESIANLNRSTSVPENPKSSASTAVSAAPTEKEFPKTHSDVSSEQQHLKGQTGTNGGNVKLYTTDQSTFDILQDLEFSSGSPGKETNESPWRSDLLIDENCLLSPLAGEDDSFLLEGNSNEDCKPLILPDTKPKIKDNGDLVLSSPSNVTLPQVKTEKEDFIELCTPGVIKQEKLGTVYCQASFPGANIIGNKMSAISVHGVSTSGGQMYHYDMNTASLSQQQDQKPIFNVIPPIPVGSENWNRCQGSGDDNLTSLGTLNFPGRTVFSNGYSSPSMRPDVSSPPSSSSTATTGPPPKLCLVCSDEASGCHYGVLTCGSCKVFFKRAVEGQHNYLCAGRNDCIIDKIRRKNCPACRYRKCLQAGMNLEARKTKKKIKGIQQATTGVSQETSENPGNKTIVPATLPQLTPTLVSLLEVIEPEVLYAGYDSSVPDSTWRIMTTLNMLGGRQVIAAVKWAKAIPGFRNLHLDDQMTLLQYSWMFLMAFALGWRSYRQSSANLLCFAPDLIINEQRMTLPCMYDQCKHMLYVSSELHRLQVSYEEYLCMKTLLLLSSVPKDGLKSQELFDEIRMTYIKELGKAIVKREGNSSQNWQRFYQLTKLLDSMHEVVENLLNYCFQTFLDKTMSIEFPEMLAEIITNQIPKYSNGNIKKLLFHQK

As to `CC1(C)O[C@H]2CC(=O)OC[C@]23[C@H]2CC[C@@]4(C)[C@H](c5ccoc5)OC(=O)[C@H]5O[C@]54[C@]2(C)C(=O)C[C@@H]13`, the call in test [1], in test [2], in [4], in test [6], in test [7] and in [8] was inactive. Besides, the call in test [9], in [10], in test [11], in test [12], in test [13] and in test [14] was inactive. In test [15], the result was inactive. In addition, the Potency entry in [3] and in test [5] was “inactive” each time. Further, the Potency in test [16] is 8.49 µM (active).
As to `CCCCCCCCCCCCCBr`, the molecule was classed as inactive in test [1], in test [2], in [4], in [17], in test [6] and in [7]. For the same molecule, the molecule was classed as inactive in [18], in test [8], in test [9], in [10], in test [11] and in [12]. Also, the outcome in test [13], in test [14] and in [15] was inactive. For the same molecule, the Potency entry in test [3] is “inactive”.
In the case of `CN(C)CCCO[C@@H]1[C@H]2OC(C)(C)O[C@H]2O[C@@H]1C(O)CO` (stereo partly drawn), the molecule was classed as inactive in test [1], in [2], in test [4], in test [17], in [6] and in test [7]. In addition, the result in [18], in test [8], in test [9], in [10], in test [11] and in [12] was inactive. Besides, the result in test [13], in [14], in test [15] and in test [19] was inactive. Further, the Potency entry in test [3], in [5] and in [16] was “inactive” in each case.
`CCC(C)OC(C)CC` (stereo not drawn): the call in test [1], in test [2], in test [4], in [17], in test [6] and in test [7] was inactive. Further, the molecule was called inactive in test [18], in test [8], in test [10], in test [11], in test [12] and in test [13]. Besides, the call in test [14], in test [15] and in test [19] was inactive. The Potency result in test [3], in [5] and in test [16] was “inactive” each time.
As for `ONc1ccccc1`, the call in test [1], in test [2], in test [4], in test [6], in [7] and in test [18] was inactive. Further, the result in [8], in test [9], in [10], in [11], in test [12] and in [13] was inactive. Besides, the call in test [14] and in [15] was inactive. Further, the Potency result in [3] and in [16] was “inactive” each time.
As for `CC(=O)Nc1ccc(OC(=O)c2ccccc2OC(C)=O)cc1`, the outcome in test [1], in [4], in test [17], in test [6], in test [7] and in test [18] was inactive. For the same molecule, the molecule was called inactive in [8], in test [9], in test [10], in [11], in test [12] and in [13]. The molecule was called inactive in [14] and in test [15]. Besides, the Potency entry in test [3] and in test [16] was “inactive” each time.
On to `CC12CCC(C1)C(C)(C)C2O` (stereo not drawn), for which the call in test [1], in [4], in test [17], in test [6], in [7] and in test [18] was inactive. Besides, the molecule was called inactive in test [8], in test [9], in test [10], in test [11], in test [12] and in test [13]. Further, the molecule was called inactive in test [14] and in test [15]. Besides, the Potency entry in test [3] and in [5] was “inactive” throughout.
Consider `CC(C)OC(=O)CCC(=O)OC(C)C`, for which the result in test [1], in test [4], in test [6], in test [7], in test [18] and in test [8] was inactive. In addition, the molecule was classed as inactive in [9], in test [10], in [11], in test [12], in [13] and in [14]. Moreover, the result in test [15] and in test [19] was inactive. For the same molecule, the Potency entry in test [3] and in test [16] was “inactive” throughout.

Values taken from PubChem BioAssay (Tox21).
